“And” between values parts separate entries of the source, which are not always exact repeats. Equal values may be shown once. Records with an inconclusive call do not appear. A structure can be active in one record and inactive in another. The source made the active and inactive calls. Unless noted, calls come from the whole dose curve; as a rule, active = well fitted curve in the direction sought with a large enough effect in the repeat runs; inconclusive = weak or mixed curves; inactive = no such curve, though single readings can be large; an effect the other way counts as inactive or inconclusive.

For eight compounds, Potency and outcome results are on record in PubChem BioAssay (Tox21).

Assay [1] can be described thus: qHTS assay for small molecule agonists of the p53 signaling pathway (AID 651631; calls by dose curve; note: nearly all actives have a fitted effect of over 15% in size). The procedure, abridged: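 We treat p53RE-bla HCT-116 cells with compounds for 16 h at 37 °C, add LiveBLAzer B/G FRET substrate for 2 h at room temperature, and measure fluorescence intensity.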
On the technique in general: In qHTS, concentration-response curves come from the screen itself.

Assay [2] can be described thus: qHTS assay for small molecules that induce genotoxicity in human embryonic kidney cells expressing luciferase-tagged ATAD5 (AID 651632). Note: nearly all actives have a fitted effect of over 15% in size. Summed up:
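Luminescent reporter readout, HEK293T ATAD5-luc line: 16 hr drug exposure (37C, 5% CO2) followed by Amplite, 30 min RT.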

Assay [3] in a line: qHTS assay for small molecule agonists of the p53 signaling pathway - cell viability (AID 651633; calls by dose curve;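 note: p53RE-bla HCT reporter cells with a stable beta-lactamase p53 reporter; nearly all actives have a fitted effect of over 30% in size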). Summed up:
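Viability counter-read: CellTiter-Glo luminescence (30 min, room temperature) in the same p53RE-bla plates. These plates had been exposed to compounds for 16 h at 37 C.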

Assay [4] is described as follows: qHTS assay for small molecules that induce genotoxicity in human embryonic kidney cells expressing luciferase-tagged ATAD5 - cell viability (AID 651634; calls by dose curve; note: nearly all actives have a fitted effect of over 25% in size). Summed up: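 Viability read: CellTiter-Fluor fluorescence, 30 min at 37C. Cells: HEK293T, luciferase-tagged ATAD5. Exposure: 15.5 hr, 37C, 5% CO2, compound or DMSO vehicle.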
Assay [5] can be described thus: qHTS assay for small molecule disruptors of the mitochondrial membrane potential - cell viability (AID 720634; calls by dose curve;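 note: human HepG2 liver cancer cells; nearly all actives have a fitted effect of over 20% in size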). Summed up: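 HepG2, 1 hr compound, 37 C. ATP luminescence via CellTiter-Glo, 30 min RT, same well as m-MPI.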
Assay [6] in a line: qHTS assay for small molecule disruptors of the mitochondrial membrane potential (AID 720635). Note: potency is the fitted concentration of half-maximal effect. Summed up: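 Mitochondrial membrane potential tracked with Mito-MPS dye, red aggregates (ex 540/em 590 nm) against green monomers (ex 490/em 535 nm). Compound treatment 1 hr at 37C, dye 30 min in HepG2.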
The nature of assay [7]: qHTS assay to test for compound auto fluorescence at 590 nm (red) in HepG2 cells (AID 720674). Summed up:
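Red autofluorescence (Ex/Em 540/590 nm, Rose Bengal sodium equivalents) was measured in HepG2 cells, 2,000 per well in MEM plus 10% FBS, plated overnight at 37 C. Readings were taken 1 hr after adding 23 nL compound or DMSO, at 37 C and 5% CO2.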

A short description of assay [8]: qHTS assay to test for compound auto fluorescence at 535 nm (green) in HepG2 cells (AID 720675).
Assay [9] is described as follows: qHTS assay to test for compound auto fluorescence at 460 nm (blue) in HEK293 cells (AID 720678). The procedure, abridged: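 Blue read-out at excitation 405 nm and emission 460 nm follows overnight compound exposure of HEK293 cells at 37C in 5% CO2. Activity is given as auto fluorescence equivalency to triamterene.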
The nature of assay [10]: qHTS assay to test for compound auto fluorescence at 590 nm (red) in HEK293 cells (AID 720679). Summed up:
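Red channel, Ex/Em 540/590nm; signal expressed as equivalency to Rose Bengal sodium. HEK293, 2,000 cells/well, 10% dialyzed FBS; 23 nL compound pinned after 4-5 hr attachment; overnight 37C/5% CO2 before reading.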

A short description of assay [11]: qHTS assay to test for compound auto fluorescence at 535 nm (green) in HEK293 cells (AID 720680).
The nature of assay [12]: qHTS assay to test for compound auto fluorescence at 535 nm (green) in HEK293 cell free culture (AID 720682). Summed up: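 Green-channel intensity (Ex/Em 485/535 nm) was recorded from compound-treated wells containing only DMEM with 10% FBS. Fluorescein provided the equivalency standard.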
A short description of assay [13]: qHTS assay to test for compound auto fluorescence at 590 nm (red) in HEK293 cell free culture (AID 720683). Summed up:
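Red-channel autofluorescence of compounds in culture medium (DMEM, 10% FBS), no cells, measured at 540/590 nm. Rose Bengal sodium is the reference fluorophore for equivalence.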

A short description of assay [14]: qHTS assay to test for compound auto fluorescence at 590 nm (red) in HepG2 cell free culture (AID 720684). Summed up: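 Plate contents were MEM with 10% FBS plus test compound or DMSO, no cells. Fluorescence was recorded with 540 nm excitation and 590 nm emission.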
A short description of assay [15]: qHTS assay to test for compound auto fluorescence at 460 nm (blue) in HepG2 cell free culture (AID 720685). Summed up:
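Compound (23 nL) or DMSO pinned into cell-free MEM with 10% FBS; blue fluorescence read at 405/460 nm excitation/emission, expressed as auto-fluorescence equivalency to triamterene.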

The nature of assay [16]: qHTS assay to test for compound auto fluorescence at 535 nm (green) in HepG2 cell free culture (AID 720686).
Assay [17] in a line: qHTS assay to test for compound auto fluorescence at 460 nm (blue) in HepG2 cells (AID 720687). Summed up:
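Blue-channel autofluorescence (Ex/Em 405/460 nm, triamterene-equivalent) was measured after 1 hr compound exposure at 37 C, 5% CO2. Cells were HepG2, plated overnight at 37 C in MEM plus 10% FBS.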

Assay [18] can be described thus: qHTS assay to test for compound auto fluorescence at 460 nm (blue) in HEK293 cell free culture (AID 720681). The procedure, abridged: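 Blue fluorescence (Ex 405/Em 460 nm, triamterene-equivalent) was read immediately after pin transfer of compound or DMSO into medium (DMEM, 10% FBS) without cells.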
Assay [19] concerns the target Glucocorticoid receptor (Homo sapiens) (UniProt P04150). Briefly: qHTS assay to identify small molecule agonists of the glucocorticoid receptor (GR) signaling pathway (AID 720691; active = well fitted activation curve with a large enough effect in the signal ratio in the repeat runs, not every such curve was filed as active; the % refers to the signal ratio). The following applies: GR-bla HeLa, beta-lactamase reporter ratio, 18 h; activation: at 62.4 µM (top of the series). Summed up:
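qHTS in GR-bla HeLa cells: 4 h settling at 37 C/5% CO2, 18 h compound incubation at 37 C, 2 h LiveBLAzer B/G FRET substrate at room temperature, fluorescence intensity measured.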

Assay [20] has the same target. Briefly: qHTS assay to identify small molecule antagonists of the glucocorticoid receptor (GR) signaling pathway (AID 720692; active = well fitted inhibition curve with a large enough effect in the signal ratio in the repeat runs, not every such curve was filed as active; the % refers to the signal ratio). Summed up: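 Inhibition of glucocorticoid signalling is measured in HeLa cells with a GRE-controlled beta-lactamase reporter; cells are co-treated with compound and 5 nM dexamethasone (final) for 18 h before FRET substrate readout.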

Chain of Glucocorticoid receptor (Homo sapiens) (P04150 whole entry, looked up): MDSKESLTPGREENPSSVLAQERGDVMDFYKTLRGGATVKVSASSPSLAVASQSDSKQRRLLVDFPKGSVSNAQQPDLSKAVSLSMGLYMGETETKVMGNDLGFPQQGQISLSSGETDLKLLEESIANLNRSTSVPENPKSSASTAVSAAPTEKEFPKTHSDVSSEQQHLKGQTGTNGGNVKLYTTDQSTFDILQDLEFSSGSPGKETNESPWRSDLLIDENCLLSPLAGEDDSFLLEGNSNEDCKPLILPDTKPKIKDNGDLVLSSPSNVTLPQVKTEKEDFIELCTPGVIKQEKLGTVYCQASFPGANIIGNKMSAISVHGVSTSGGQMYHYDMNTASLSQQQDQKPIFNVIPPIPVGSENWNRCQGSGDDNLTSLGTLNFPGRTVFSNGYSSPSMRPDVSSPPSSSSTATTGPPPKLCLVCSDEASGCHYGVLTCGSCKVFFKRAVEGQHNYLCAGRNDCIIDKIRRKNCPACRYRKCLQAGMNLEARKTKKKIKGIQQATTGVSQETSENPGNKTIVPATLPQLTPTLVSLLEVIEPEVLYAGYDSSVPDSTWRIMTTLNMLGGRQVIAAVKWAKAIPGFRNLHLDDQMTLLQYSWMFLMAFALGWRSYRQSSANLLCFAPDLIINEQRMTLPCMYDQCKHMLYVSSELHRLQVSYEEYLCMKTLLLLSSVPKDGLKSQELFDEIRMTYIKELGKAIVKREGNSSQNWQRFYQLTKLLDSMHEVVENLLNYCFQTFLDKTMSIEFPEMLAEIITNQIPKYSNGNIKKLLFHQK

With `C=C(C)C(=O)O[C@H]1C[C@@H]2CC[C@@]1(C)C2(C)C`, the Potency result in assay [1], in assay [3], in assay [4], in assay [5] and in assay [6] was “inactive” throughout. Moreover, the compound was classed as inactive in [2], in assay [7], in [8], in assay [9], in [10] and in assay [11]. For the same compound, the call in [12], in assay [13], in assay [14], in assay [15], in assay [16] and in [17] was inactive.

Turning to `CC(O)COCC(C)O` (stereo not given), the Potency entry in [1], in [3], in assay [4], in assay [5], in [6] and in assay [19] was “inactive” throughout. In addition, in [20], the Potency result is “inactive”. The result in [2], in assay [8], in assay [9], in assay [10], in assay [11] and in assay [18] was inactive. In addition, the compound was classed as inactive in [12], in [13], in assay [14], in [15], in assay [16] and in assay [17].

Turning to `CCCCOC(=O)COc1ccc(Cl)cc1Cl`, the Potency result in assay [1], in assay [3], in assay [5] and in [6] was “inactive” throughout. Also, the result in [2], in assay [7], in assay [8], in assay [9], in assay [10] and in assay [11] was inactive. The call in [12], in assay [13], in [14], in assay [16] and in [17] was inactive.

As to `O=C1CCC(N2C(=O)c3ccccc3C2=O)C(=O)N1` (stereo not given), the Potency entry in assay [1], in assay [3], in [4], in assay [5], in assay [6] and in [19] was “inactive” in each case. Further, in assay [20], the Potency result was “inactive”. The compound was called inactive in assay [2], in assay [7], in [8], in [9], in assay [10] and in [11]. Also, the compound was called inactive in [18], in [12], in assay [13], in assay [14], in [15] and in [16]. In addition, the call in [17] was inactive.

For the compound `COc1ccc(Nc2ccccc2)c(C)c1`, the Potency entry in [1], in [3], in [4], in [5], in assay [19] and in assay [20] was “inactive” each time. Also, the result in assay [2], in assay [7], in [8], in assay [9], in assay [10] and in assay [18] was inactive. The compound was classed as inactive in assay [12], in assay [13], in [14], in assay [15], in [16] and in assay [17]. For the same compound, in [6], the Potency entry was “inactive and 48.6 µM (active)”.

Consider `CCCCCCCCCCCCCCO`, for which the Potency result in assay [1], in assay [3], in assay [4] and in assay [5] was “inactive” each time. Moreover, the call in [2], in [7], in assay [8], in assay [9], in [10] and in assay [18] was inactive. Further, the compound was called inactive in assay [12], in assay [13], in assay [14], in [15], in [16] and in assay [17]. Besides, in [6], the Potency is 61.1 µM (active).

Regarding `C#CCN(C)Cc1ccccc1`, the Potency result in assay [1], in assay [3], in assay [4], in [5], in assay [6] and in assay [19] was “inactive” throughout. The Potency result in assay [20] was “inactive”. The result in assay [7], in [8], in [9], in [10], in assay [12] and in assay [14] was inactive. Further, the result in assay [15], in [16] and in assay [17] was inactive.

`CCCCC(CC)COC(=O)CS` (stereo not given): the Potency entry in [1], in [3], in assay [4], in assay [5], in [6] and in [19] was “inactive” in each case. Moreover, the Potency result in [20] is “inactive”. Also, the call in assay [8], in assay [9], in [10], in [11], in assay [18] and in assay [12] was inactive. Also, the outcome in [13], in assay [14], in assay [16] and in assay [17] was inactive.
